Source: PubChem BioAssay
Inconclusive results are not listed. The source made the active and inactive calls.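 How the source made its calls, unless noted: active means RAM network inhibition above 8.4% in each of two replicates, 3 SD over the compound average; inconclusive means above 8.4% inhibition in only one replicate; inactive means 8.4% inhibition or less in each replicate.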

How the values were obtained:
[1] = Her2 expression decrease, cell viability multiplex – SKBR3 breast tumor cells, AlphaScreen, ATP viability, primary screen (AID 461;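 active means Her2 level under about 52% in both replicate screens, with viability over 70% of control, limit read from the data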;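 on Her2 level: lower value means less Her2 protein in the cells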;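 on viability: percent of carrier control wells set as 100% viability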); conditions: SKBR3 Her2 protein level, 18-24 h, measured here: SKBR3 viability, ATP luminescence, at 10 µM
[2] = biological target: Receptor tyrosine-protein kinase erbB-2 (Homo sapiens) (UniProt P04626); experiment: as above; conditions: 18-24 h, at 10 µM, stronger effect = lower value
[3] = reduced viability of SK-BR-3 breast cancer cells – cell-based, 24 h, human, pilot screen (AID 572;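 active means viability at or below 10% of carrier control in both of two separate runs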;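 further: compound exposure lasted between 18 and 24 h rather than exactly 24 h; 100% = carrier-treated control wells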); conditions: SK-BR-3 viability, CellTiter-Glo luminescence, at 10 µM, stronger effect = lower value
[4] = HUVEC growth inhibition – cell-based, human, primary screen (AID 575;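 active means viability at or below 30% in both replicate assays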;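 further: 100% = median of untreated cell wells with 0.1% DMSO on each plate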); conditions: HUVEC proliferation, CellTiter-Glo luminescence, 72 h; at 10 µM; stronger effect = lower value
[5] = H69AR cell proliferation blockers – human, duplicate replicates, primary screen (AID 580;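 active means viability at or under a set limit in both replicates, limit being median viability minus 3 SD, cut at about 48% in these data, passing the limit was not always enough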;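 further: 100% = mean luminescence of untreated wells and 0% = no signal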); conditions: H69AR lung tumor cells viability, ATP luminescence, 72 h; at 10 µM; stronger effect = lower value
[6] = MRP1 drug-resistance reversers in H69AR cells – cell-based, doxorubicin co-treatment, pilot screen (AID 601;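 active means viability loss from added drug above about 55%, and viability with drug at most 40%, in both replicates, limit read from the data, passing the limit was not always enough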); conditions: CellTiter-Glo, 72 h, at 10 µM; for differential viability (reversal): stronger effect = higher value
[7] = yeast transport mutant growth inhibition pilot in 384-well plates, post-Golgi transport modulator project (AID 636; in the data active means inhibition above about 31%); conditions: absorbance 615 nm, about 18 h, stronger effect = higher value
[8] = growth suppression of yeast trafficking mutant, preliminary HTS, modulators of trafficking downstream of Golgi apparatus project, 1536-format plate, OD 615 nm (AID 637; in the data active means inhibition above about 30%); conditions: yeast transport mutant growth, absorbance 615 nm, 18 h; stronger effect = higher value
[9] = S. cerevisiae growth inhibition in permissive medium (OD615), pilot counter-assay for S. cerevisiae lifespan shortening project, permissive growth control (AID 705;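 active means growth inhibition above 25% in both replicates, a cutoff set 3 SD above the mean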); conditions: OD615, 24 h, at 10 µM, stronger effect = higher value
[10] = S. cerevisiae growth inhibition in restrictive medium, OD615, pilot screen, restrictive growth control, yeast lifespan reduction project (AID 706;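 active means growth inhibition above a set limit, 3 SD over mean compound inhibition, in both replicates, cut at about 43% in these data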;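 further: modified DeaD lifespan yeast strain shifted to restrictive glucose medium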); conditions: OD615, 48 h, at 10 µM, stronger effect = higher value
[11] = doxorubicin toxicity protection in MRP-1 cells – H69AR cells, CellTiter-Glo, duplicate, MRP-1 activator project, pilot screen (AID 807;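 active means viability increase at or above a cutoff of the median across tested compounds plus 3 SD, cut at about 8.5% in these data, passing the limit was not always enough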;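 further: compound pretreatment 18-22 h then 72 h combined with doxorubicin; 0% = doxorubicin alone and 100% = vehicle without doxorubicin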); conditions: H69AR viability with doxorubicin, CellTiter-Glo luminescence; at 10 µM; stronger effect = higher value
[12] = viability of HCT116 without oncogenic beta-catenin – human colon tumor cells, pilot screen (AID 823;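 active means cell viability at or below a set limit in both duplicate runs, the limit being the all-compound median minus 4 SD, cut at about 23% in these data, passing the limit was not always enough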;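 further: 0% = wells killed by 20 µM Hyamine and 100% = untreated DMSO cell wells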); conditions: HCT116 beta-catenin knockout viability, CellTiter-Glo, 60 h; at 10 µM; stronger effect = lower value
[13] = viability of PTEN-null HCT116 cells – cell-based, HCT116 clonal line, CellTiter-Glo, pilot screen (AID 824;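 active means viability at or below 27.92% in each of two runs, the all-compound median minus 4 SD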;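 further: 0% = 20 µM Hyamine control and 100% = vehicle cell control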); conditions: HCT116 PTEN-deleted viability, 60 h, at 10 µM, stronger effect = lower value
[14] = RAM pathway blockade in budding yeast – dse1pr::URA3 reporter, 5-FOA selection, pilot screen (AID 869;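 active means inhibition over a set limit, the all-compound mean plus 3 SD, in both replicate runs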;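 further: 0% = DMSO wells with no growth and 100% = 10 µM 1-NA-PP1 with full growth; RAM network block rescues cells from 5-FOA so hits raise OD615 growth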); conditions: S. cerevisiae dse1pr::URA3 5-FOA growth, OD615, 2 d; at 10 µM; stronger effect = higher value; strain carries analog-sensitive mutant Cbk1 kinase
[15] = RAM signaling pathway blockade in yeast – S. cerevisiae, Pdr1DBD-CYC8 efflux-inhibited sensitized strain, primary screen (AID 1298);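 further: 0% = DMSO untreated cells without growth and 100% = 10 µM 1-NA-PP1 full growth; higher means more yeast growth rescued from 5-FOA killing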; conditions: S. cerevisiae cbk1-as DSE1-URA3 strain, 5-FOA growth OD615, 2 d; at 50 µM; stronger effect = higher value
[16] = H69AR cells + 2 uM doxorubicin, measured here: viability with 2 uM doxorubicin, stronger effect = lower value
[17] = H69AR cells, compound alone cytotoxicity

Chain of Receptor tyrosine-protein kinase erbB-2 (Homo sapiens) (P04626 whole entry, looked up): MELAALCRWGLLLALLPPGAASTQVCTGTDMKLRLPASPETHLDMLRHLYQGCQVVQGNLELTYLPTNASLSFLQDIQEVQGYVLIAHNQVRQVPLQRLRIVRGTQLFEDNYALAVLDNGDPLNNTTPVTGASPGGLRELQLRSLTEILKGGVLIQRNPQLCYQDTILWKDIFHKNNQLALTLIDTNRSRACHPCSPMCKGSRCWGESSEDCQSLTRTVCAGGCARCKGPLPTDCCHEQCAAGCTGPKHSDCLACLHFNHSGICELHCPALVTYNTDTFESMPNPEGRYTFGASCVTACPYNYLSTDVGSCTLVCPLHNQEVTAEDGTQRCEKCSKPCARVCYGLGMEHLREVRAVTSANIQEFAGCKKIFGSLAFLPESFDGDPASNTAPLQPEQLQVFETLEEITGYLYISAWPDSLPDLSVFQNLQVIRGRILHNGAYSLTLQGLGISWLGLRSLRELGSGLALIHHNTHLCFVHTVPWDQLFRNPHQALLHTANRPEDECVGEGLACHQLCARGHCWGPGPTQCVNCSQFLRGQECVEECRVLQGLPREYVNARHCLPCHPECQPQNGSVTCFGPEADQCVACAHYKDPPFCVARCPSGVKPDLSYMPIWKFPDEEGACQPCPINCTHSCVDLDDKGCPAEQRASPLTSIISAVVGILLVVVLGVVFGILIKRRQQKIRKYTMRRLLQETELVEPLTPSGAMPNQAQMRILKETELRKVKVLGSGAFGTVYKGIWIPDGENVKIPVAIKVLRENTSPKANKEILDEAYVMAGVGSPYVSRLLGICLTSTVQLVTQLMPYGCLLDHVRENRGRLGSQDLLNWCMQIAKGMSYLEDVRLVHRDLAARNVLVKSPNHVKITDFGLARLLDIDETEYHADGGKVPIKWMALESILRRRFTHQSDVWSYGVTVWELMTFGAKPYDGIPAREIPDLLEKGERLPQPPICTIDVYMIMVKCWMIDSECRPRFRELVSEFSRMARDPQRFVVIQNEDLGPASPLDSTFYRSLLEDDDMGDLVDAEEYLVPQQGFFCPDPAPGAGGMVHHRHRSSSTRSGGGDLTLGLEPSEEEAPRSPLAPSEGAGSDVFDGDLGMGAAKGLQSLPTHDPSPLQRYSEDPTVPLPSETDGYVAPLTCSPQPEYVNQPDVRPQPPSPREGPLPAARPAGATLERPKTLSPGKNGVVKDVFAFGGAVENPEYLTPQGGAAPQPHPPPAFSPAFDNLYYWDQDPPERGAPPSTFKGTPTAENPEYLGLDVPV

Row | Compound | viability [1] [%] | Her2 level [2] | viability [3] | viability [4] | viability [5] | differential viability (reversal) ([6]; H69AR cells + 2 uM doxorubicin) | viability [6, 16] [%] | viability [6, 17] [%] | inhibition [7] | inhibition [8] | growth inhibition [9] | growth inhibition [10] | viability increase [11] | viability [12] | viability [13] | inhibition [14] | RAM network inhibition [15]
1 | Cc1nnc(SCC(=O)Nc2c(Cl)cccc2Cl)[nH]c1=O | 104 | 101% (inactive) | 104% (inactive) | 99.1% (inactive) | 93.9% (inactive) | 0.52% (inactive) | 93.3 | 93.9 | -3.73% (inactive) | -2.17% (inactive) | -7.89% (inactive) | 7.47% (inactive) | 0.15% (inactive) | 98.7% (inactive) | 104% (inactive) | 1.54% (inactive) | 4.64% (inactive)
2 | O=C(NCCc1c[nH]c2ccccc12)c1cnc2n(c1=O)CCS2 | 92 | 83% (inactive) | 92% (inactive) | 81.8% (inactive) | 82% (inactive) | -5.14% (inactive) | 87.1 | 82 | -3.07% (inactive) | 1.8% (inactive) | -5.46% (inactive) | 2.1% (inactive) | -3.94% (inactive) | 96.6% (inactive) | 95.7% (inactive) | 0.62% (inactive) | 6.77% (inactive)
3 | COc1ccc(OC)c(C2=NOC(C(=O)Nc3c(C)n(C)n(-c4ccccc4)c3=O)C2)c1 (stereo not given) | 88.5 | 96% (inactive) | 88.5% (inactive) | 84.6% (inactive) | 95.3% (inactive) | 8.86% (inactive) | 86.5 | 95.3 | -2.93% (inactive) | -7.54% (inactive) | -11.8% (inactive) | -24% (inactive) | -0.56% (inactive) | 99.4% (inactive) | 107% (inactive) | 0.74% (inactive) | 3.94% (inactive)
4 | COc1ccc(NC(=O)C2CCCN(S(=O)(=O)c3cccc4cccnc34)C2)cc1OC (stereo not given) | 82 | 106% (inactive) | 82% (inactive) | 75.4% (inactive) | 67.5% (inactive) | -6.73% (inactive) | 74.2 | 67.5 | -4.13% (inactive) | 1.67% (inactive) | -1.21% (inactive) | 0.31% (inactive) | -2.32% (inactive) | 80.3% (inactive) | 78.6% (inactive) | 2.09% (inactive) | 2.55% (inactive)
5 | COc1cccc(C2CC(=O)Nc3cc4c(cc32)OCCO4)c1OC(C)C (stereo not given) | 99 | 88.5% (inactive) | 99% (inactive) | 84.6% (inactive) | 41.2% (active) | -29.5% (inactive) | 70.7 | 41.2 | -1.2% (inactive) | -3.61% (inactive) | -3.68% (inactive) | 0.265% (inactive) | -4.91% (inactive) | 65.7% (inactive) | 65% (inactive) | 0.76% (inactive) | 2.97% (inactive)
6 | CCCCn1c(SCC(=O)OCC)nc2c1c(=O)[nH]c(=O)n2C | 100 | 93% (inactive) | 100% (inactive) | 96.8% (inactive) | 97.3% (inactive) | 0.46% (inactive) | 96.8 | 97.3 | -2.53% (inactive) | 0.33% (inactive) | 0.935% (inactive) | 1.66% (inactive) | -2.5% (inactive) | 94.4% (inactive) | 91.6% (inactive) | 1.31% (inactive) | 0.35% (inactive)
7 | O=C(Nn1cnnc1)C1Cc2ccccc2CN1S(=O)(=O)c1ccc(F)cc1 (stereo not given) | 112 | 97% (inactive) | 112% (inactive) | 90.4% (inactive) | 97.2% (inactive) | -1.64% (inactive) | 98.8 | 97.2 | -5.95% (inactive) | 4.75% (inactive) | -1.04% (inactive) | 5.43% (inactive) | 0.15% (inactive) | 101% (inactive) | 102% (inactive) | 0.38% (inactive) | 4.84% (inactive)
8 | C=C(C)Cn1c(N2CC(C)CC(C)C2)nc2c1c(=O)[nH]c(=O)n2C (stereo not given) | 84 | 86% (inactive) | 84% (inactive) | 96.2% (inactive) | 83.2% (inactive) | -11.8% (inactive) | 95.1 | 83.2 | -4.93% (inactive) | 1% (inactive) | -5.73% (inactive) | 0.695% (inactive) | -5.11% (inactive) | 78.3% (inactive) | 81.2% (inactive) | 1.05% (inactive) | 1.9% (inactive)
9 | CCN1CCN(C(=O)C2CCN(C(=O)c3cc4sccc4n3CC)CC2)CC1 | 104 | 104% (inactive) | 104% (inactive) | 115% (inactive) | 83% (inactive) | -15.3% (inactive) | 98.3 | 83 | -5.07% (inactive) | 3.67% (inactive) | -13.3% (inactive) | -13.5% (inactive) | -1.69% (inactive) | 105% (inactive) | 95.5% (inactive) | 0.53% (inactive) | 0.58% (inactive)
10 | CC1=C(C)CC2C(=O)N(c3cccc4ccccc34)C(=O)C2C1 (stereo not given) | 104 | 114% (inactive) | 104% (inactive) | 80.1% (inactive) | 85.7% (inactive) | 2.52% (inactive) | 83.2 | 85.7 | -6.53% (inactive) | -11.3% (inactive) | 75.2% (active) | 67.6% (active) | -0.78% (inactive) | 100% (inactive) | 96.5% (inactive) | 0.295% (inactive) | 2.23% (inactive)
11 | Cc1nnc(SCC(=O)Nc2sc3c(c2C#N)CCCC3)[nH]c1=O | 95.5 | 91.5% (inactive) | 95.5% (inactive) | 88.3% (inactive) | 102% (inactive) | 4.41% (inactive) | 97.4 | 102 | -3.38% (inactive) | -4.83% (inactive) | 1.05% (inactive) | 10.9% (inactive) | -2.28% (inactive) | 103% (inactive) | 101% (inactive) | 0.455% (inactive) | 3.34% (inactive)
12 | COc1ccc(C2CC(c3cccs3)n3nc(N)nc3N2)cc1 (stereo not given) | 113 | 102% (inactive) | 113% (inactive) | 89.3% (inactive) | 91.4% (inactive) | 7.99% (inactive) | 83.4 | 91.4 | -2.4% (inactive) | -6.39% (inactive) | 2.05% (inactive) | 17% (inactive) | -1.71% (inactive) | 94.2% (inactive) | 82.2% (inactive) | 0.275% (inactive) | 8.26% (inactive)
13 | Cc1c(C(=O)OCCOC(C)C)[nH]c2c1C(=O)CC(c1ccco1)C2 (stereo not given) | 81 | 73% (inactive) | 81% (inactive) | 50.2% (inactive) | 38.3% (active) | -34.4% (inactive) | 72.7 | 38.3 | 1.47% (inactive) | -4.59% (inactive) | -3.61% (inactive) | -3.07% (inactive) | -4.69% (inactive) | 17.1% (active) | 17.8% (active) | 0.735% (inactive) | -1.95% (inactive)
14 | Oc1ccc2ccccc2c1CN1CCN(c2ccccc2F)CC1 | 110 | 90% (inactive) | 110% (inactive) | 90.1% (inactive) | 76.6% (inactive) | 3.1% (inactive) | 73.5 | 76.6 | -3.47% (inactive) | -0.33% (inactive) | -13.8% (inactive) | -10.6% (inactive) | -5.72% (inactive) | 95.4% (inactive) | 93.9% (inactive) | 0.72% (inactive) | 0.16% (inactive)
15 | COc1ccc(S(=O)(=O)N2CCC(C(=O)Nc3c(F)cccc3F)CC2)cc1 | 88.5 | 111% (inactive) | 88.5% (inactive) | 96.5% (inactive) | 97.6% (inactive) | 0.885% (inactive) | 96.8 | 97.6 | 0.93% (inactive) | -4.17% (inactive) | -11.9% (inactive) | -14.8% (inactive) | -2.23% (inactive) | 99.6% (inactive) | 101% (inactive) | 3.77% (inactive) | 3.07% (inactive)
16 | CN(C)C(=O)N1CCN(C(=O)c2ccco2)CC1 | 116 | 114% (inactive) | 116% (inactive) | 94.6% (inactive) | 101% (inactive) | 6.83% (inactive) | 94.6 | 101 | 2.4% (inactive) | -3.83% (inactive) | 1.14% (inactive) | 8.06% (inactive) | -1.78% (inactive) | 102% (inactive) | 99.5% (inactive) | 2.13% (inactive) | 0.72% (inactive)
17 | COc1ccc(S(=O)(=O)Cc2ccc(C(=O)N3CCN(c4ccccc4)CC3)o2)cc1 | 72.5 | 115% (inactive) | 72.5% (inactive) | 104% (inactive) | 84.4% (inactive) | -1.7% (inactive) | 86.1 | 84.4 | -2.8% (inactive) | -7.5% (inactive) | -11.7% (inactive) | -18.9% (inactive) | -2.99% (inactive) | 88.8% (inactive) | 89.3% (inactive) | 0.76% (inactive) | 8.54% (inactive)
18 | Cc1occc1C(=O)N1CCN(c2ncccn2)CC1 | 87 | 118% (inactive) | 87% (inactive) | 99.6% (inactive) | 95.8% (inactive) | 8.91% (inactive) | 86.9 | 95.8 | 2.56% (inactive) | -5.83% (inactive) | -15.2% (inactive) | -1.04% (inactive) | -0.73% (inactive) | 101% (inactive) | 91.9% (inactive) | 1.98% (inactive) | 1.89% (inactive)
19 | O=C(Nc1cccc(F)c1)C1C2C=CC3(CN(CCCN4CCOCC4)C(=O)C13)O2 (stereo not given) | 96 | 104% (inactive) | 96% (inactive) | 89.4% (inactive) | 103% (inactive) | 20.3% (inactive) | 83.1 | 103 | -2.27% (inactive) | -3.11% (inactive) | 1.12% (inactive) | 1.81% (inactive) | 0.8% (inactive) | 106% (inactive) | 106% (inactive) | 0.595% (inactive) | 2.03% (inactive)
20 | O=C(NCc1cccs1)C(Cc1ccccc1)n1cccc1 (stereo not given) | 114 | 110% (inactive) | 114% (inactive) | 106% (inactive) | 94.6% (inactive) | 8.57% (inactive) | 86 | 94.6 | -1.67% (inactive) | -5.67% (inactive) | 3.97% (inactive) | -4.98% (inactive) | 0.04% (inactive) | 92.6% (inactive) | 89.9% (inactive) | 3.21% (inactive) | 3.72% (inactive)
